Assay [1] in a line: Quantitative High-Throughput drug screen in 47 multiple myeloma cell lines against the NCATS MIPE library collection: VP6_DJ cell viability assay (AID 1919867). Also: nearly all actives have a fitted effect of over 40% in size. Also: potency is read from the fitted curve at half-maximal effect. A digest of the protocol: (§1)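 qHTS format: cells plated (500/well), pin-dosed with MIPE 4.0 compounds, kept 48 h at 37 °C. Readout was CellTiter-Glo luminescence, median RLU.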
A short description of assay [2]: Quantitative High-Throughput drug screen in 47 multiple myeloma cell lines against the NCATS MIPE library collection: UTMC2_PLB cell viability assay (AID 1919868). Also: nearly all actives have a fitted effect of over 55% in size. A digest of the protocol: as §1
Assay [3] in a line: Quantitative High-Throughput drug screen in 47 multiple myeloma cell lines against the NCATS MIPE library collection: PE2_PLB cell viability assay (AID 1919869). Also: nearly all actives have a fitted effect of over 35% in size. Also: potency is read from the fitted curve at half-maximal effect. In outline: as §1
Assay [4] is described as follows: Quantitative High-Throughput drug screen in 47 multiple myeloma cell lines against the NCATS MIPE library collection: PCM6_Riken cell viability assay (AID 1919870). Also: nearly all actives have a fitted effect of over 30% in size. Also: potency is read from the fitted curve at half-maximal effect. In outline:
as §1

The nature of assay [5]: Quantitative High-Throughput drug screen in 47 multiple myeloma cell lines against the NCATS MIPE library collection: OPM2_DSMZ cell viability assay (AID 1919872). Also: nearly all actives have a fitted effect of over 30% in size. In outline:
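We plated 500 myeloma cells per well, pinned in MIPE 4.0 compounds, and incubated for 48 hours at 37C. ATP was then quantified with CellTiter-Glo, with DMSO and media-only wells defining 100% and 0%.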

A short description of assay [6]: Quantitative High-Throughput drug screen in 47 multiple myeloma cell lines against the NCATS MIPE library collection: KMS11_JCRBsus cell viability assay (AID 1919873). Also: nearly all actives have a fitted effect of over 50% in size. Also: potency is read from the fitted curve at half-maximal effect. In outline: as §1
A short description of assay [7]: Quantitative High-Throughput drug screen in 47 multiple myeloma cell lines against the NCATS MIPE library collection: KMS28BM_JCRB cell viability assay (AID 1919874). Also: nearly all actives have a fitted effect of over 35% in size. In outline:
as §1

Assay [8] can be described thus: qHTS for identification of novel therapeutic agents for treatment of microphthalmiaassociated transcription factor (MiT) renal cell carcinoma (RCC) (AID 1963991). The note with it: CellTiter-Glo, 48 h, stronger effect = lower value. In outline: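 Three TFE3-fusion RCC lines (UOK109, UOK124, UOK145), 500 cells/well in complete medium, were treated with MIPE 4.0 compounds for 48 hours at 37 C. Viability was by CellTiter-Glo luminescence, normalized to DMSO (100%) and empty wells (0%); curves fitted over 11 concentrations.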

Assay [9] is described as follows: Quantitative High-Throughput drug screen in 47 multiple myeloma cell lines against the NCATS MIPE library collection: RPMI8226_ATCC cell viability assay (AID 1919871). Also: nearly all actives have a fitted effect of over 30% in size. Also: potency is read from the fitted curve at half-maximal effect. In outline: as §1
The nature of assay [10]: KB-8-5-11 P-gp reporter qHTS against the NCATS DSHEA and TCM libraries (AID 1919977). Also: 0% is about no effect. In outline: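 P-gp-overexpressing KB-8-5-11 cells (500/well) were plated in colchicine-free DMEM with 10% FBS, attached ~4 h, then exposed to substance titrations for ~72 h at 37C. Viability was read by CellTiter-Glo luminescence.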
Assay [11] can be described thus: qHTS drug screen for cell cycle checkpoint inhibitors in PARPi-resistant BRCA-mutant ovarian cancer cell lines. (AID 1963452; calls by dose curve; also: potency is read from the fitted curve at half-maximal effect). Particulars: PEO1/OlaR viability, CellTiter-Glo luminescence, 96 h; for Z-AUC: stronger effect = lower value. A digest of the protocol:
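PEO1, PEO4 and PEO1/OlaR ovarian cancer cells, 600 per well, exposed 96 h at 37C to a dilution series. Viability read by CellTiter-Glo luminescence, normalized to DMSO and empty wells; activity summarized as Z-AUC.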

The target in assay [12] is Cytochrome P450 3A4 (Homo sapiens) (UniProt P08684). In words: qHTS for inhibitors of CYP3A4 against the NCATS DSHEA and TCM libraries (AID 1919971).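 Also: % is scaled to controls: 0 for no effect and ±100 for the full control effect; inhibition lowers luminescence from luciferin made by CYP3A4.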 A digest of the protocol: (§2)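 Each CYP isoform and its pro-luciferin substrate, at isoform-specific final concentrations, were preincubated 15 min at RT with substances. NADPH regeneration solution (1x) started a 30-45 min reaction, and P450-Glo luminescence was read.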

Assay [13] has as its target Cytochrome P450 2D6 (Homo sapiens) (UniProt P10635). In words: qHTS for inhibitors of CYP2D6 against the NCATS DSHEA and TCM libraries (AID 1919972). Also: % is scaled to controls: 0 for no effect and ±100 for the full control effect. A digest of the protocol:
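CYP2D6 enzyme with pro-luciferin substrate in manufacturer buffer (typically 100 mM KPO4), preincubated 15 min RT with substances (most at 19.5 nM upward); NADPH regeneration system (1x) started 30–45 min RT reaction; P450-Glo luminescence read after 30 min; quinidine as intraplate control.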

Assay [14] deals with Cytochrome P450 2C9 (Homo sapiens) (UniProt P11712). In words: qHTS for inhibitors of CYP2C9 against the NCATS DSHEA and TCM libraries (AID 1919973).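 Also: luminogenic pro-luciferin CYP2C9 substrate turned into luciferin with NADPH regeneration; % is scaled to controls: 0 for no effect and ±100 for the full control effect.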 In outline:
as §2

Assay [15] deals with Cytochrome P450 2C19 (Homo sapiens) (UniProt P33261). The experiment in a line: qHTS for inhibitors of CYP2C19 against the NCATS DSHEA and TCM libraries (AID 1919974).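 Also: luminescence from luciferin released by CYP2C19 oxidation of a pro-luciferin substrate; % is scaled to controls: 0 for no effect and ±100 for the full control effect.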 In outline:
as §2

In assay [16] the target is Cytochrome P450 1A2 (Homo sapiens) (UniProt P05177). The experiment in a line: qHTS for inhibitors of CYPIA2 against the NCATS DSHEA and TCM libraries (AID 1919976). Also: % is scaled to controls: 0 for no effect and ±100 for the full control effect. In outline:
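Reaction started with 1x NADPH regeneration solution and run 30-45 min, room temperature, protected from light, after compounds sat 15 min with CYP1A2 and pro-luciferin substrate. P450-Glo detection gave luminescence; furafylline served as control.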

Another assay concerns 3D7. In words: qHTS profiling for inhibitors of Plasmodium falciparum proliferation (AID 504749).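 Also: 0% = DMSO vehicle and full inhibition = artemisinin control; nearly all actives have a fitted effect of over 60% in size.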 The note with it: P. falciparum in erythrocytes, SYBR Green DNA, 72 h; series mostly up to 28.7 µM. In outline:
(§3)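 Quantitative HTS: compounds pinned into medium, infected erythrocytes added (0.3% parasitemia, 2.5% hematocrit), 72 h culture at 37 C under 5% CO2. Saponin/Triton lysis with SYBR Green I, overnight RT, then fluorescence read.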

The next assay deals with AA1029. The description is as above. The note with it: P. falciparum in erythrocytes, SYBR Green DNA, 72 h; series mostly up to 28.7 µM. A digest of the protocol: as §3
Setting [17] is: TFE3-RCC UOK109 viability, measured here: UOK109 Z-AUC.
The mark [18] stands for this setting: TFE3-RCC viability, measured here: UOK124 Z-AUC.
Setting [19] is: TFE3-RCC viability, measured here: UOK145 Z-AUC.
Where [20] appears, read: measured here: PEO1 parental Z-AUC.

Inconclusive results are not listed. The source made the active and inactive calls. Unless noted, calls follow the shape of the dose curve; as a rule, active = well fitted curve in the direction sought with a large enough effect; inconclusive = small, poorly fitted or top-dose-only effect, or another doubt; inactive = no such curve, though single readings can be large; an effect the other way counts as inactive or inconclusive.

Data on 17 molecules can be found in PubChem BioAssay (NCATS).

Chain of Cytochrome P450 2C9 (Homo sapiens) (P11712 whole entry, looked up): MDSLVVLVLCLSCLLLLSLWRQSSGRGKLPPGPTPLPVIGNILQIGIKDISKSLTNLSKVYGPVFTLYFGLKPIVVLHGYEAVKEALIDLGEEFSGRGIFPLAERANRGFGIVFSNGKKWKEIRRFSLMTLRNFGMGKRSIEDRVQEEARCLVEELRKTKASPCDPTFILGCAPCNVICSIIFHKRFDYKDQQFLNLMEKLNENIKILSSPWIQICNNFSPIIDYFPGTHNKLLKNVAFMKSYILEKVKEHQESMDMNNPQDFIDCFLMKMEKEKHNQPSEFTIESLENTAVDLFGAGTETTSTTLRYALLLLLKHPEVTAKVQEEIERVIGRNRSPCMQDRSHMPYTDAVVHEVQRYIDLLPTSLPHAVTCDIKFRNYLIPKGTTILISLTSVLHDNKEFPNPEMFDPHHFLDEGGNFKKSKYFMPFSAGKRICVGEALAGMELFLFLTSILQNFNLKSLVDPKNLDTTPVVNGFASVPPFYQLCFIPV
Chain of Cytochrome P450 2D6 (Homo sapiens) (P10635 whole entry, looked up): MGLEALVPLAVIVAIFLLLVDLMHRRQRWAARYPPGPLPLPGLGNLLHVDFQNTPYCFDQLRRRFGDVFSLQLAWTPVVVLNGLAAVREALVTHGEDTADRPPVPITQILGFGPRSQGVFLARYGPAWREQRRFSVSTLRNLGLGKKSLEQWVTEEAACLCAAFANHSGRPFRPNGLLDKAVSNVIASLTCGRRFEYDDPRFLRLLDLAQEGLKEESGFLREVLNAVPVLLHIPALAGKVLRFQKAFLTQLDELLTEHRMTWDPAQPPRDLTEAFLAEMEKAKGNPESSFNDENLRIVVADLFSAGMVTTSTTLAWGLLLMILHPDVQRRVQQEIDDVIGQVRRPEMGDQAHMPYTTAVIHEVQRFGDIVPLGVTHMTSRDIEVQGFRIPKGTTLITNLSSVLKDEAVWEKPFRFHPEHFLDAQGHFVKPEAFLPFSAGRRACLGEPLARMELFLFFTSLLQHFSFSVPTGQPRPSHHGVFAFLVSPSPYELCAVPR
Chain of Cytochrome P450 3A4 (Homo sapiens) (P08684 whole entry, looked up, canonical isoform): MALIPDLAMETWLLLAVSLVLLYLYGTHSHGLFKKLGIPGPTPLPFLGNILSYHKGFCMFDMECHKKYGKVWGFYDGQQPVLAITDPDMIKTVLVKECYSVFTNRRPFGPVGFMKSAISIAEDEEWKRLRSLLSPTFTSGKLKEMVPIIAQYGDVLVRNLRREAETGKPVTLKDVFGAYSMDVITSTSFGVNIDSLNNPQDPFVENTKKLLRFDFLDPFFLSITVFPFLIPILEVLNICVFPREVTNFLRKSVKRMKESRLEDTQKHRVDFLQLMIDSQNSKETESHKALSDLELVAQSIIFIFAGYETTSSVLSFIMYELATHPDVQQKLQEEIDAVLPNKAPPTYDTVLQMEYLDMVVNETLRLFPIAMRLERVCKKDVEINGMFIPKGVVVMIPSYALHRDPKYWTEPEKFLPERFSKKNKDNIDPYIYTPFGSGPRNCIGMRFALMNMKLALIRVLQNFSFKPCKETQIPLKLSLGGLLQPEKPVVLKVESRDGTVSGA
Chain of Cytochrome P450 2C19 (Homo sapiens) (P33261 whole entry, looked up): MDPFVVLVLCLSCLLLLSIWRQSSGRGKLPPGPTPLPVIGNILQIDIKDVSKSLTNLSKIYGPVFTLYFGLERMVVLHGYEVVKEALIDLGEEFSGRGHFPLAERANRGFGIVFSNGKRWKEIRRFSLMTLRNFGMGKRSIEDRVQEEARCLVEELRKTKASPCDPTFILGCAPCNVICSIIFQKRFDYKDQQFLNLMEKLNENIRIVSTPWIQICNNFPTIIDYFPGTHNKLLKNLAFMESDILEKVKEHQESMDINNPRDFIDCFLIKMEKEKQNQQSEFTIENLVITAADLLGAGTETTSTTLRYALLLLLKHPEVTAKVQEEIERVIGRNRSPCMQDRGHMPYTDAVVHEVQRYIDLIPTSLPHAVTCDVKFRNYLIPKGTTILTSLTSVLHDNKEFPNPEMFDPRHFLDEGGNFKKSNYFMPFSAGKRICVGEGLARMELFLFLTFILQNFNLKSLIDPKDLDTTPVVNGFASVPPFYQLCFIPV
Chain of Cytochrome P450 1A2 (Homo sapiens) (P05177 whole entry, looked up): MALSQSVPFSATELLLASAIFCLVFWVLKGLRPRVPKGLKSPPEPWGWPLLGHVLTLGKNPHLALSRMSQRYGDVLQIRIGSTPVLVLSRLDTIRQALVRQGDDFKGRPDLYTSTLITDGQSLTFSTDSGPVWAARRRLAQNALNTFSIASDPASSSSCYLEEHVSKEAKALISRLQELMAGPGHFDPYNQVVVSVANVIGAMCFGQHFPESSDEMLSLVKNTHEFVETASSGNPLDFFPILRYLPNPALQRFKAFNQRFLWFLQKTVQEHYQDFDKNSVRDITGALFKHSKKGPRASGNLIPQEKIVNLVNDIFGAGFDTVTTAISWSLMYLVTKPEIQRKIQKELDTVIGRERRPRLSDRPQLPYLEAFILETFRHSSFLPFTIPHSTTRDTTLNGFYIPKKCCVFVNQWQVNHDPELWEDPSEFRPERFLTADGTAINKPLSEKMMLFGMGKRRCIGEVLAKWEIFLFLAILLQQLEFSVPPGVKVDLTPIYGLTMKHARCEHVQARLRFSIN

Turning to `COc1cc(OC)c(OC)cc1C=O`, the Potency entry in assay [1], in assay [2], in assay [3], in [4] and in assay [6] was “inactive” each time. Also, the molecule was classed as inactive in [5] and in assay [7]. For the same molecule, the z-score in assay [8] (setting [17]) stood at 0.0222; in assay [8] (setting [18]), 0.514; in assay [8] (setting [19]) it was 0.092.

For `C[C@]12CCC(=O)C=C1CC[C@@H]1[C@H]3CC[C@](C)(O)[C@@]3(C)CC[C@@H]12`, the Potency entry in assay [2] was “inactive”. In addition, the Potency is 38200 nM (active) in [9] and 42900 nM (active) in assay [6].

Take `CCCCCCCCCCCCCCCC(=O)O`: the outcome in assay [10] was inactive.

`CC(C)=CCC[C@@](C)(O)[C@H]1CC=C(C)CC1`: the call in [10] was inactive.

For the molecule `CC(NC(C)(C)C)C(=O)c1cccc(Cl)c1` (configuration not stated), the Potency result in [3] and in assay [4] was “inactive” each time. Besides, the Potency in assay [9] was 20900 nM (active). The result in [5] and in assay [7] was inactive. Also, the Z-AUC was -0.176 (inactive) in assay [11], 0.0369 in assay [11] (setting [20]) and 1.02 in assay [11] (measured here: PEO4 Z-AUC). Also, the z-score in assay [8] (setting [17]) stood at 0.679; in assay [8] (setting [18]), 0.615; in [8] (setting [19]), 0.622.

For the molecule `O=C(O)c1cccnc1`, in assay [10], the outcome was inactive.

For `NC(=O)NC1NC(=O)NC1=O` (configuration not stated), the molecule was classed as inactive in [10].

Take `O=C(O)CCCC[C@@H]1SC[C@@H]2NC(=O)N[C@@H]21`: in [10], the molecule was classed as inactive.

Take `COc1cccc2c1C(=O)c1c(O)c3c(c(O)c1C2=O)C[C@@](O)(C(=O)CO)CC3OC1CC(N2CCOC(OC)C2)C(O)C(C)O1` (some centres not stated): the Potency in assay [11] is 7.8 nM (active). Besides, the Z-AUC in assay [11] (setting [20]) was -3.26; in assay [11] (measured here: PEO4 Z-AUC) it was -2.98.

Regarding `NNC(=O)c1ccncc1`, the molecule was classed as inactive in assay [10].

Take `Nc1ccc(C(=O)O)cc1`: the call in assay [10] was inactive.

Take `CC(C)C[C@H](CN)CC(=O)O`: the Potency result in assay [3], in assay [9] and in [6] was “inactive” throughout. In addition, the outcome in assay [5] and in assay [7] was inactive. Moreover, the Z-AUC in assay [11] was 1.17 (inactive); in assay [11] (setting [20]), 0.458; in assay [11] (measured here: PEO4 Z-AUC), 0.548. Besides, the z-score was -0.701 in assay [8] (setting [17]), 0.851 in assay [8] (setting [18]) and 0.709 in assay [8] (setting [19]).

`C[C@]12CC[C@H]3[C@@H](CC[C@@]45O[C@H]4C(O)=C(C#N)C[C@]35C)[C@H]1CC[C@H]2O`: the Potency entry in assay [2], in assay [3], in assay [4], in assay [9] and in assay [6] was “inactive” in each case. The outcome in [5] and in [7] was inactive.

In the case of `CCCCCCCCCCCCCCCCCC(=O)O`, the call in assay [12], in assay [13], in [14], in assay [15], in assay [16] and in [10] was inactive.

Regarding `CCC1(c2ccc(N)cc2)CCC(=O)NC1=O` (configuration not stated), the Potency entry in [2], in assay [3] and in [9] was “inactive” throughout. The result in [5] and in [7] was inactive. For the same molecule, the Z-AUC in assay [11] is 1.39 (inactive); in [11] (setting [20]) it was 0.942; in [11] (measured here: PEO4 Z-AUC), 1.02.

For `C[C@](O)(CS(=O)(=O)c1ccc(F)cc1)C(=O)Nc1ccc(C#N)c(C(F)(F)F)c1`, the Potency in assay [1], in assay [3] and in assay [4] was 662 nM (active) throughout. The Potency entry (in assay [9]; in assay [6]; with 3D7; in the assay with AA1029) was “inactive” in each case. Further, the Z-AUC in [11] was 0.83 (inactive); in assay [11] (setting [20]), 0.549; in assay [11] (measured here: PEO4 Z-AUC), 0.67.

Consider `C=CCc1ccc(O)c(OC)c1`, for which the call in assay [10] was inactive.
